Most compounds without a hit are left out; they make up all but 17% or so of the library.
TDP1 block = qHTS Assay for Inhibitors of Tyrosyl-DNA Phosphodiesterase (TDP1). Tyrosyl-DNA phosphodiesterase 1 (Homo sapiens), Q9NUW8. recombinant TDP1, AlphaScreen DNA substrate cleavage. Potency, µM (highest dose often 130 µM), without a hit: at the top dose activity change, negative = inhibition, actives largely listed as inhibitors. 350,000 compounds, 0.28% hits; also: % is scaled to controls: 0 for no effect and ±100 for the full control effect; nearly all actives have a fitted effect of over 40% in size
Target sequence (Q9NUW8 whole entry, looked up): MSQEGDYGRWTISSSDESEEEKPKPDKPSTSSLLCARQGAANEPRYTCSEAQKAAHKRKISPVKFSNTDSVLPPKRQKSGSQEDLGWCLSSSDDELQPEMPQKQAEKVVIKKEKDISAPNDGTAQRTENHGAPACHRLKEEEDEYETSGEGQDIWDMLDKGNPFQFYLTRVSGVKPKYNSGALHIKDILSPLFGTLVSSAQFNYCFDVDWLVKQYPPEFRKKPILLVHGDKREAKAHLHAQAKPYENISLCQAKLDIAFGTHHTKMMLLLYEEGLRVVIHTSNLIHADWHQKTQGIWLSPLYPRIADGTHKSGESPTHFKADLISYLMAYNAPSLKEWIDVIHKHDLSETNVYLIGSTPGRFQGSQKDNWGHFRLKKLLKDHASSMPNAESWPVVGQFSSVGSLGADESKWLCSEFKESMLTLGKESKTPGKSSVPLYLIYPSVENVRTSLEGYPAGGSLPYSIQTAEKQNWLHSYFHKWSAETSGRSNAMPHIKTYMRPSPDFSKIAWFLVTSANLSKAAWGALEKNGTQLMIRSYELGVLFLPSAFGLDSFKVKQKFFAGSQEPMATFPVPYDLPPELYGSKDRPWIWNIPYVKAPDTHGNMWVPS
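Tdp1 1 nM final; 15 min RT w/ cpd; substrate 15 nM, 5 min; beads 10 ug/ml, 10 min; AlphaScreen read. Neg ctrl: no enzyme.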
DT40 TDP1 no CPT = qHTS for Inhibitors of human tyrosyl-DNA phosphodiesterase 1 (TDP1): qHTS in cells in absence of CPT; DT40 Tdp1-/- hTDP1 cells, no CPT, ATP luminescence, 48 h; Potency, µM (top dose mostly 46.2 µM), for the others: top-dose activity change, negative = growth inhibition, usual class: inhibitors; 420,000 compounds, 15% hits; AID 686978, 2013; also: % is scaled to controls: 0 for no effect and ±100 for the full control effect; nearly all actives have a fitted effect of over 55% in size
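A cellular qHTS used chicken DT40 cells lacking endogenous Tdp1 but carrying stably transfected human TDP1. Compounds were applied without camptothecin, and cell growth kinetics were judged by ATP-dependent luminescence after ≥48 hr.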
DT40 TDP1 CPT = qHTS for Inhibitors of human tyrosyl-DNA phosphodiesterase 1 (TDP1): qHTS in cells in presence of CPT. AID 686979, 2013. chicken DT40 Tdp1-/-;hTDP1 cells + 20 nM CPT, ATP luminescence, 48 h. Potency, µM (series often up to 46.2 µM), inactives show at the highest dose activity change, negative = growth inhibition, hits mostly inhibitors. 420,000 compounds, 12% hits; also: % is scaled to controls: 0 for no effect and ±100 for the full control effect; nearly all actives have a fitted effect of over 55% in size
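Cell growth measured by CellTiter-Glo luminescence after a minimum 48 h, 37 C compound exposure with 20 nM CPT in Tdp1-knockout DT40 cells stably expressing hTDP1, seeded 400/well; qHTS titration format.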
ClpP mod = qHTS Assay for Activators of ClpP. ATP-dependent Clp protease proteolytic subunit (Bacillus subtilis (strain 168)), P80244. purified B. subtilis ClpP, FRET peptide cleavage, 20 min. 340,000 compounds, 1.9% hits. Potency, µM (titrated, usually from 57.5 µM), without a hit: at the top dose activity change, negative = active; active = well fitted falling curve with a large enough effect; inconclusive = small, poorly fitted or top-dose-only effect; inactive = no such curve, though single readings can be large or run the other way; also: the source files actives as falling curves though it sought activators and does not explain the sign; nearly all actives have a fitted effect of over 65% in size
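Buffer: 100 mM Tris/HCl pH8, 100 mM KCl, 0.05% low protease BSA, 2.5% glycerol, 0.01% Tween-20. ClpP 10 microg/mL final; 20 min RT; delta FRET normalized to ADEP and DMSO controls.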
* hit, by the source's call; ? = inconclusive; nt = no result shown; [ ] = remark or other dose. Unless noted, calls follow the shape of the dose curve; as a rule, active = well fitted curve in the direction sought with a large enough effect; inconclusive = small, poorly fitted or top-dose-only effect, or another doubt; inactive = no such curve, though single readings can be large; an effect the other way counts as inactive or inconclusive. Potency is read from the fitted curve at half-maximal effect.

SMILES	TDP1 block	DT40 TDP1 no CPT	DT40 TDP1 CPT	ClpP mod
CCC(=O)Nc1ccc(-c2cc(-c3ccccc3)nc(-c3ccc(NC(=O)CC)cc3)n2)cc1	1%	?	?	?
O=C(NC(=S)Nc1cc(Cl)ccc1N1CCOCC1)c1ccc(-c2cccc(Cl)c2)o1	0%	-19%	1%	-3%
CCOC(=O)C1=CC[C@@H](c2ccccc2)N(S(=O)(=O)c2ccc(C)cc2)[C@H]1c1ccc(C#N)cc1	nt	9.2µM*	12µM*	-3%
COC(=O)c1ccccc1-c1c2ccc(=N)cc-2oc2cc(N)ccc12	8%	0.58µM*	0.73µM*	nt
Cc1ccc(S(=O)(=O)N(C)S(=O)(=O)c2ccc(C)cc2)cc1	-11%	-32%	-22%	-6%
COc1ccc(/C=C2\SC(=O)N(CCCC(=O)Nc3cc(Cl)ccc3C(=O)O)C2=O)cc1	4%	-1%	33%	-12%
Cn1c(=O)cc(SCC(=O)NCc2ccc(F)cc2)c2ccccc21	-1%	12µM*	?	nt
Cc1ccccc1OCC(=O)NNC(=O)CSc1nc(N)cc(N)n1	7%	?	?	nt
Cc1c(C)n(CC(O)CN2CCN(C)CC2)c2ccccc12 (centres undefined)	3%	5%	3%	4%
COc1ccc(OC)c(S(=O)(=O)NCCCN2CCCC2=O)c1	4%[56.1 µM]	28%	-4%	-2%
CCOC(=O)N1CCN(CCC(=O)c2ccc(Cl)cc2)CC1	2%	3.3µM*	2.3µM*	-3%
COCOc1cccc(CN2CCC(C)(Oc3cccc(C#N)c3)C2)c1 (centres undefined)	nt	-34%	?	-4%
CCCCn1c(=N)n(CC(=O)O)c2ccccc21	0%	-5%	7%	nt
CCCC(OC(=O)CN1C(=O)COc2ccccc21)C(=O)NC1CCCC1 (centres undefined)	0%	0%	0%	-2%
CCCn1c(C)nc2c(c1=O)c1nc3ccccc3nc1n2CCC1=CCCCC1	1%	?	?	32µM*
O=C(NC1CC(=O)N(c2cccc(F)c2)C1)c1cc2ccccc2o1 (centres undefined)	3%	?	-27%	-3%
COc1cc(/C=N/Nc2nn3cnnc3c3ccccc23)ccc1O	6%	?	7.3µM*	-1%
Cc1ccc(N(Cc2ccccc2)C(=O)c2cccc(S(=O)(=O)N3CCOCC3)c2)cc1	0%	21µM*	?	-3%
Cc1ccc2cc(C=O)c(N(C)C)nc2c1	3%	-2%	9%	?
COc1ccc([N+](=O)[O-])cc1NS(=O)(=O)c1cccc(C(=O)OC2CCOC2=O)c1 (centres undefined)	0%	-8%	2%	-2%
CN(Cc1ccccc1)C(=O)c1ccc2sc([C@H]3C[C@H](O)[C@@H](CO)O3)nc2c1	nt	6%	-17%	0%
CCOC(=O)c1c(C)oc2nc(C)nc(N3CCN(c4cccc(C(F)(F)F)c4)CC3)c12	0%	5.2µM*	9.2µM*	?
CCOc1ccc2c(c1)C(C)=CC(C)(C)N2S(=O)(=O)c1ccc(F)cc1	nt	?	?	1%
COc1ccc(NCc2nnc(SCC(=O)c3ccc(OC)cc3)o2)cc1	7%	16µM*	?	6%
COC(=O)c1scc(-c2ccc(C)cc2)c1S(=O)(=O)N1CCN(c2ccccc2F)CC1	-2%	18µM*	13µM*	-1%
SMILES	TDP1 block	DT40 TDP1 no CPT	DT40 TDP1 CPT	ClpP mod
O=C(CCNC(=O)c1ccc(Br)cc1)Nc1nc2ccccc2[nH]1	-4%	-15%	-9%	nt
Cc1ccc2cc(CCNC(=O)c3ccc(S(=O)(=O)N4CCCCC4)cc3)c(=O)[nH]c2c1	4%	23µM*	?	nt
COc1cccc(NC(=O)Cn2c(=O)n(Cc3ccccc3)c(=O)c3ccccc32)c1	-3%	-22%	?	-20%
CCOC(=O)C(=C1Nc2ccccc2N1)n1c(-c2cccnc2)nc2ccccc21	nt	?	12µM*	-14%
COC(=O)C1=C[C@@H](C(=O)OC)C2C3=C(C(=O)[C@@]2(C)NC(=O)c2ccccc2)[C@H](C)n2c(=O)n(C)c(=O)n2[C@@H]3C1 (some centres undefined)	7%	nt	nt	nt
COC(CC(=O)NNC(=S)Nc1ccc(Cl)cc1)OC	3%	18µM*	18µM*	nt
COc1cccc(OC)c1-c1nnc(-c2cn(C)c3ccccc23)o1	6%	?	?	11µM*

Screening results (PubChem BioAssay)
